Test results published in PubChem BioAssay (NCI).
About 83,000 compounds went through this panel and 20% of them were active in at least one assay; those are over-represented in the sample as a whole.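 The test compound was applied at a single concentration to cells in 96-well plates for 48 hours, and percent growth was recorded.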 Unmarked numbers belong to inactive results. The source made the active and inactive calls. Rule for the calls: active = growth percent below 10; inactive = the rest.

What follows are molecules tested on SW-620 colon (assay: NCI-60 one-dose screen, 48 h (100 = growth as untreated, 0 = no growth, -100 = all killed)). Conditions: 10 µM unless noted.
In the case of `Cc1ccccc1Nc1cc(O)c2c(=O)cc(-c3ccccc3)oc2c1`, the growth is reported as 21%.
In the case of `CN(C)c1ccc(/C=C(\C#N)c2cc3ccccc3[nH]2)cc1`, the growth is reported as 13.2%.
Work on `CNC1=CC(=O)c2c(C(=O)OC)c(C)[n+]([O-])c(C)c2C1=O` yielded a growth of 42.5%.
Work on `Cc1ccc(-c2nc(/C=C3/C(=O)Nc4ccc(F)cc43)c3ccccn23)cc1` yielded a growth of 44.3%.
`O=S(=O)(Oc1ccc(Br)cc1)c1ccc(Cl)cc1` was tested, and the growth was 102%.
For `Cc1ccc(S(=O)(=O)Oc2ccc3sc4cccc(NCCN(C)C)c4c(=O)c3c2)cc1`, the growth was -92.4% (active).
`CCCCNc1nnc2n(Cc3ccccc3)c(=O)c3c4c(sc3n12)CCCC4` gave a growth of 23.3%.
In the case of `N=C(N)c1ccc(-c2ccc(-c3ccccc3)s2)cc1`, the growth is reported as -46.2% (active).
Molecule `CC/C(Cc1ccccc1)=C(\c1ccc(OCCCN(C)C)cc1)c1ccc(OC(=O)NCc2ccccc2)cc1` has a growth of 14.5%.
`CNC(=O)c1cc(Oc2ccc3c(c2)sc2nc(-c4ccc(OC)cc4)cn23)ccn1` gave a growth of 77.7%.
For `O=C(Nc1ncc(Cc2ccccc2)s1)c1ccc2c(c1)OCCCO2`, the growth was 38.1%.
`Cc1[nH]c(C2CC(c3ccc(C(F)(F)F)c(F)c3)=NN2c2ccccc2)c(C)c1C(=O)NCC(F)(F)F` (stereo unspecified) was tested, and the growth was 99.1%.
With `COc1cc2c(cc1OCCCCN1CCN(C(=S)SCCC(C#N)(c3ccccc3)c3ccccc3)CC1)N=C[C@@H]1CCCN1C2=O` the growth was -95.6% (active).
Work on `COc1ccc(-c2nc(-c3cn(C)c4ncccc34)cs2)cc1` yielded a growth of 10.8% [100 µM].
With `COc1ccc(C(=O)Cn2c(C(=O)c3ccc(Cl)cc3)nc3ccccc32)cc1` the growth was 32.7%.
For `Cc1ccc(Cl)cc1NC(=O)c1sc2nc3c(cc2c1N)C(=O)CCC3`, the growth was 36.5%.
With `Nn1c(=O)c(=O)[nH]c2c(cnn2-c2ccccc2)c1=O` the growth was 110%.
`Cc1ccc(CNc2c3ccccc3nc3ccccc23)cc1` showed a growth of 20.2%.
`COc1cc(Cl)c(C)cc1NC(=O)c1cc2ccccc2cc1O` was tested, and the growth was 21.2%.
`Cc1nc2ccccc2c(/C=C/c2ccccc2)c1C(=O)/C=C/c1ccccc1` was tested, and the growth was -65.6% (active).
For `Cc1ncc(C(=O)Nc2ccc(CN3CCN(C)CC3)c(C(F)(F)F)c2)cc1C#Cc1cnc(N)c2ncccc12`, the growth was 16.6%.
With `CN(CCCNC(=O)Cc1ccc2ccc3cccc4ccc1c2c34)CCCNc1cc(-c2ccc3ccccc3c2)nc2ccccc12` the growth was -69.4% (active).
`O=[N+]([O-])c1cc(NS(=O)(=O)c2ccccc2)ccc1NS(=O)(=O)c1ccccc1` gave a growth of 84.4%.
With `O=C1/C(=C\c2cccc3nccnc23)SC(=S)N1CCc1ccc(O)cc1` the growth was 101%.
`CC(=C(c1ccc(OCCN2CCCCC2)cc1)c1ccc(OCCN2CCCCC2)cc1)c1ccc(Cl)cc1` was tested, and the growth was -84.8% (active).
Work on `CCN1CCN(CC(=O)Nc2nc3ccc(NCc4ccc(F)cc4)cc3s2)CC1` yielded a growth of 92.3%.
Work on `CCCCNc1cc(-c2cn[nH]c2-c2cc(C)cc(OC)c2)nc(-c2cccnc2)n1` yielded a growth of 107%.
Molecule `C/C(=N\O)c1ccc(NC(=O)CSc2nnc(-c3cc(-c4ccc(S(N)(=O)=O)cc4)nc4ccccc34)n2-c2ccccc2)cc1` has a growth of 74.7%.
Work on `CCCn1cnc2c(c1=N)C(c1ccc(F)cc1)c1sc3c(F)cccc3c1O2` (stereo unspecified) yielded a growth of 25.1%.
Molecule `C=C1C(=O)O[C@H]2[C@H]1CC/C(COC(=O)/C=C\C(=O)NCc1ccc(Cn3c(=O)sn(CCCCC)c3=O)cc1)=C\CC[C@@]1(C)O[C@@H]21` has a growth of 19.2%.
`Cc1c2cccnc2c(C)c2c1c1cc(CO)ccc1n2C` showed a growth of 15.8%.
`C=C1C(=O)O[C@H]2[C@H]1CC/C(COC(=O)c1ccc(C(=O)O)s1)=C\CC[C@@]1(C)O[C@@H]21` was tested, and the growth was 4.69% (active).
`CCN1C(=O)N(CC)C2C1NN=c1s/c(=C\c3cnc(C)n3C)c(=O)n12` (stereo unspecified) was tested, and the growth was 9.38% (active).
`CC1=C(C(=O)Nc2ccccc2)C(c2ccc3c(c2)OCO3)NC(=S)N1` (stereo unspecified) showed a growth of 107%.
Work on `O=C(NC(Cc1nnc2n(Cc3ccccc3)c(=O)c3c4c(sc3n12)CCCC4)c1ccccc1)c1ccccc1` (stereo unspecified) yielded a growth of 101%.
`Cc1c2ccncc2c(C)c2c1c1cc(CO)ccc1n2C` was tested, and the growth was 1.67% (active).
Molecule `COc1ccc(-c2nc3c(N)c(CO)cnc3s2)cc1` has a growth of 94.1%.
Work on `O=C(O)COc1ccc(Cl)c(Cl)c1` yielded a growth of 109%.
Work on `CCN(CC)c1ccc(/C=N/NC(=O)Cc2ccc(Nc3ccnc(C(F)(F)F)c3)cc2)c(O)c1` yielded a growth of 35.6%.
`NC(=O)c1cnc(Nc2cccc(N)c2)nc1NCCCNC(=O)C1CCC1` showed a growth of 86.8%.

What follows are molecules tested on MCF7 breast in the same assay as above. Conditions: 10 µM unless noted.
`Cc1ccccc1Nc1cc(O)c2c(=O)cc(-c3ccccc3)oc2c1` gave a growth of 15.5%.
For `CN(C)c1ccc(/C=C(\C#N)c2cc3ccccc3[nH]2)cc1`, the growth was 19.9%.
`CNC1=CC(=O)c2c(C(=O)OC)c(C)[n+]([O-])c(C)c2C1=O` gave a growth of 57%.
`O=S(=O)(Oc1ccc(Br)cc1)c1ccc(Cl)cc1` was tested, and the growth was 91.7%.
`Cc1ccc(S(=O)(=O)Oc2ccc3sc4cccc(NCCN(C)C)c4c(=O)c3c2)cc1` was tested, and the growth was -86.7% (active).
In the case of `CCCCNc1nnc2n(Cc3ccccc3)c(=O)c3c4c(sc3n12)CCCC4`, the growth is reported as 43.4%.
In the case of `CC/C(Cc1ccccc1)=C(\c1ccc(OCCCN(C)C)cc1)c1ccc(OC(=O)NCc2ccccc2)cc1`, the growth is reported as 15.6%.
Work on `CNC(=O)c1cc(Oc2ccc3c(c2)sc2nc(-c4ccc(OC)cc4)cn23)ccn1` yielded a growth of 12.9%.
Work on `O=C(Nc1ncc(Cc2ccccc2)s1)c1ccc2c(c1)OCCCO2` yielded a growth of 16.1%.
Work on `Cc1[nH]c(C2CC(c3ccc(C(F)(F)F)c(F)c3)=NN2c2ccccc2)c(C)c1C(=O)NCC(F)(F)F` (stereo unspecified) yielded a growth of 56.5%.
For `COc1cc2c(cc1OCCCCN1CCN(C(=S)SCCC(C#N)(c3ccccc3)c3ccccc3)CC1)N=C[C@@H]1CCCN1C2=O`, the growth was -93.4% (active).
Work on `COc1ccc(C(=O)Cn2c(C(=O)c3ccc(Cl)cc3)nc3ccccc32)cc1` yielded a growth of 20.4%.
Work on `Cc1ccc(Cl)cc1NC(=O)c1sc2nc3c(cc2c1N)C(=O)CCC3` yielded a growth of 35.6%.
In the case of `Nn1c(=O)c(=O)[nH]c2c(cnn2-c2ccccc2)c1=O`, the growth is reported as 99.4%.
`Cc1ccc(CNc2c3ccccc3nc3ccccc23)cc1` was tested, and the growth was 9.04% (active).
`COc1cc(Cl)c(C)cc1NC(=O)c1cc2ccccc2cc1O` was tested, and the growth was 17.2%.
Work on `Cc1nc2ccccc2c(/C=C/c2ccccc2)c1C(=O)/C=C/c1ccccc1` yielded a growth of 17%.
In the case of `Cc1ncc(C(=O)Nc2ccc(CN3CCN(C)CC3)c(C(F)(F)F)c2)cc1C#Cc1cnc(N)c2ncccc12`, the growth is reported as -58.6% (active).
With `CN(CCCNC(=O)Cc1ccc2ccc3cccc4ccc1c2c34)CCCNc1cc(-c2ccc3ccccc3c2)nc2ccccc12` the growth was -86.2% (active).
`O=[N+]([O-])c1cc(NS(=O)(=O)c2ccccc2)ccc1NS(=O)(=O)c1ccccc1` gave a growth of 112%.
Molecule `O=C1/C(=C\c2cccc3nccnc23)SC(=S)N1CCc1ccc(O)cc1` has a growth of 94.4%.
For `CC(=C(c1ccc(OCCN2CCCCC2)cc1)c1ccc(OCCN2CCCCC2)cc1)c1ccc(Cl)cc1`, the growth was -85.4% (active).
With `CCN1CCN(CC(=O)Nc2nc3ccc(NCc4ccc(F)cc4)cc3s2)CC1` the growth was 92.1%.
`CCCCNc1cc(-c2cn[nH]c2-c2cc(C)cc(OC)c2)nc(-c2cccnc2)n1` was tested, and the growth was 88.1%.
Work on `C/C(=N\O)c1ccc(NC(=O)CSc2nnc(-c3cc(-c4ccc(S(N)(=O)=O)cc4)nc4ccccc34)n2-c2ccccc2)cc1` yielded a growth of 44.6%.
`CCCn1cnc2c(c1=N)C(c1ccc(F)cc1)c1sc3c(F)cccc3c1O2` (stereo unspecified) gave a growth of 15.1%.
In the case of `C=C1C(=O)O[C@H]2[C@H]1CC/C(COC(=O)/C=C\C(=O)NCc1ccc(Cn3c(=O)sn(CCCCC)c3=O)cc1)=C\CC[C@@]1(C)O[C@@H]21`, the growth is reported as 36.6%.
`Cc1c2cccnc2c(C)c2c1c1cc(CO)ccc1n2C` was tested, and the growth was 6.87% (active).
`C=C1C(=O)O[C@H]2[C@H]1CC/C(COC(=O)c1ccc(C(=O)O)s1)=C\CC[C@@]1(C)O[C@@H]21` was tested, and the growth was 13%.
`CCN1C(=O)N(CC)C2C1NN=c1s/c(=C\c3cnc(C)n3C)c(=O)n12` (stereo unspecified) was tested, and the growth was 14.5%.
Molecule `CC1=C(C(=O)Nc2ccccc2)C(c2ccc3c(c2)OCO3)NC(=S)N1` (stereo unspecified) has a growth of 99.8%.
`O=C(NC(Cc1nnc2n(Cc3ccccc3)c(=O)c3c4c(sc3n12)CCCC4)c1ccccc1)c1ccccc1` (stereo unspecified) gave a growth of 97.9%.
Molecule `COc1ccc(-c2nc3c(N)c(CO)cnc3s2)cc1` has a growth of 91%.
Molecule `O=C(O)COc1ccc(Cl)c(Cl)c1` has a growth of 108%.
Molecule `CCN(CC)c1ccc(/C=N/NC(=O)Cc2ccc(Nc3ccnc(C(F)(F)F)c3)cc2)c(O)c1` has a growth of 20.9%.
`NC(=O)c1cnc(Nc2cccc(N)c2)nc1NCCCNC(=O)C1CCC1` was tested, and the growth was 74.7%.
